PubChem BioAssay (Tox21)
Results filed as inconclusive are left out. Values without a mark were called inactive. Activity calls are given as the source filed them. The call rests on the fitted dose curve; in most records, active means well fitted inhibition curve with a large enough effect in the signal ratio in the repeat runs (not every such curve was filed as active); inconclusive means weak or mixed curves, or effect the other way; inactive means no such curve, though single readings can be large or run the other way; the % refers to the signal ratio.

Molecular target: Glucocorticoid receptor (Homo sapiens) (UniProt P04150)
Sequence (P04150 whole entry, looked up): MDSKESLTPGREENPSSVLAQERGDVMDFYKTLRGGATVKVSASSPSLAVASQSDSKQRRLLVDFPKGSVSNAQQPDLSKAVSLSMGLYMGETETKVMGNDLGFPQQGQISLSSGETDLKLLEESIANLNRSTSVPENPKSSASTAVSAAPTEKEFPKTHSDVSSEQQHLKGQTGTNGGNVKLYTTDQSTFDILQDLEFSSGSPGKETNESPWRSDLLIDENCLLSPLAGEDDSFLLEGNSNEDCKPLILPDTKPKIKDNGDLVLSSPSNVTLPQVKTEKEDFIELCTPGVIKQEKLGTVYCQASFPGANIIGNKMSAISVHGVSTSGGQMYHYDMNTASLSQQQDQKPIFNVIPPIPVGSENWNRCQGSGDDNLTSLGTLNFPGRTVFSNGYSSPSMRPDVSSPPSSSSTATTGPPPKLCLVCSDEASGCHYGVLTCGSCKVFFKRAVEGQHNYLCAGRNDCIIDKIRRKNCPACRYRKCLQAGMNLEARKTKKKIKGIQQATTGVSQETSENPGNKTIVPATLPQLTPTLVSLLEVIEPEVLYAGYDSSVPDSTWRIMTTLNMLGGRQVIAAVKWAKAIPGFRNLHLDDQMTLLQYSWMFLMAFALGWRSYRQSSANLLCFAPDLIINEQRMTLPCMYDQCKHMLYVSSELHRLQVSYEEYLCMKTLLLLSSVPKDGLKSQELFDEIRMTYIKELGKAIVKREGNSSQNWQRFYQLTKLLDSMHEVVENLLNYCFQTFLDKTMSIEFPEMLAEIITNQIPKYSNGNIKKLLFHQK
Assay: qHTS assay to identify small molecule antagonists of the glucocorticoid receptor (GR) signaling pathway (AID 720692)
Settings: GR-bla HeLa, beta-lactamase FRET ratio, dexamethasone-stimulated, 18 h; series mostly up to 58.5 µM; activity change, negative = inhibition: at the top concentration
Text: U.S. Tox21 Program National Center for Advancing Translational Sciences [NCATS] NIH Chemical Genomics Center [NCGC] U.S. Environmental Protection Agency [EPA] National Institutes of Environmental Health Sciences [NIEHS] National Toxicology Program [NTP] U.S. Food and Drug Administration [FDA] Tox21 Assay Overview: The Glucocorticoid receptor (GR) is one of the members of the nuclear receptor family of ligand-dependent transcription factors. GR plays a critical role in carbohydrate, protein and lipid metabolisms and programmed cell death. CellSensor GR-bla HeLa cell line (Invitrogen) contains a beta-lactamase reporter gene under the control of the glucocorticoid response element stably integrated into HeLa cells, a cervical cancer cell line that expresses glucocorticoid receptor. The activation of the reporter gene under culture conditions can be detected by fluorescence intensity. This cell line has been used to screen the Tox21 10K compound library and to identify the compounds that inhibit the GR signaling.
Tox21 Assay Protocol Summary: The GR-bla HeLa cells were dispensed at 1500 cells/5 ul/well in 1536-well black wall/clear bottom plates using a Multidrop Combi (ThermoFisher Scientific, Waltham, MA) dispenser. After the assay plates were incubated at a 37 C/5% CO2 incubator for 4 hours, 23 nL of compounds dissolved in DMSO, positive controls or DMSO only was transferred to the assay plate by a pintool station (Kalypsys, San Diego, CA), followed by addition of 1 uL of dexamethasone (5 nM, final concentration in the well). The plates were incubated at 37 C for 18 hours. After 1 uL of LiveBLAzerTM B/G FRET substrate was added using a Flying Reagent Dispenser (Aurora Discovery, San Diego, CA), the plates were incubated at room temperature for 2 hours, and fluorescence intensity was measured by an Envision plate reader (PerkinElmer, Shelton, CT).
On the % scale 0 is the no-effect control and ±100 the full control effect.

| SMILES | activity change, negative = inhibition | Potency |
| --- | --- | --- |
| CN(C)C1CCCCC1 | 0.709% | – |
| COc1ccccc1OC | 13.7% | – |
| C=C(Cl)CCl | -3.76% | – |
| CCCCCCC(=O)CCCCCC/C=C/C[C@@H](O)[C@H](O)[C@@](N)(CO)C(=O)O | -0.259% | – |
| CCC(=O)OC1(c2ccccc2)CCN(C)CC1 | -8.85% [at 78.9 µM] | – |
| CC(O)CCl (stereo not given) | -6.49% | – |
| CCOC(=O)N(C)N=O | 11.7% | – |
| O=[N+]([O-])c1cccc(CCl)c1 | -27.5% [at 78.9 µM] | – |
| C[C@H](N)C(=O)c1ccccc1 | 1.61% [at 78.9 µM] | – |
| O=P(O)(O)CN(CP(=O)(O)O)CP(=O)(O)O | 20.8% [at 27 µM] | – |
| C=CCCC#N | -0.864% | – |
| CC(Cc1ccccc1)NCCn1cnc2c1c(=O)n(C)c(=O)n2C (stereo not given) | -0.42% | – |
| CCNc1nc(NCC)nc(SC)n1 | -16.2% | – |
| C/C(=N\NC(=O)Nc1cc(F)cc(F)c1)c1ncccc1C(=O)O | 10.5% | – |
| [P]#[In] | -0.227% | – |
| CCN[C@H](C)Cc1cccc(C(F)(F)F)c1 | -7.64% | – |
| CCC1(c2cccc(O)c2)CCCCN(C)C1 (stereo not given) | 13.8% [at 27 µM] | – |
| ClCCCCCCCl | 4.92% | – |
| C[C@H](CN1CCOCC1)C(C(=O)N1CCCC1)(c1ccccc1)c1ccccc1 | -1.58% [at 78.9 µM] | – |
| COC(=O)c1ccccc1CS(=O)(=O)NC(=O)Nc1nc(OC)cc(OC)n1 | 0.326% | – |

| SMILES | activity change, negative = inhibition | Potency |
| --- | --- | --- |
| COC1=CC(=O)O[C@@H](/C=C/c2ccccc2)C1 | 2.56% [at 78.9 µM] | – |
| CC(C)(C)C(=O)Cl | -13% [at 78.9 µM] | – |
| CCCOc1nn(C(=O)NS(=O)(=O)c2ccccc2C(=O)OC)c(=O)n1C | 11.4% | – |
| COc1cccc(C=O)c1 | 1.48% | – |
| O=C/C=C/c1ccco1 | -11.4% | – |
| CCOC(=O)CCl | -1.37% | – |
| O=[N+]([O-])CCO | -4.87% [at 78.9 µM] | – |
| CCC(=O)c1ccc(Cl)cc1 | -13.3% | – |
| CC(C)C(C)(N)C#N (stereo not given) | 15.3% | – |
| BrCC1CO1 (stereo not given) | -6.59% [at 78.9 µM] | – |
| CNC(=O)Oc1ccccc1C(C)C | 0.567% | – |
| Cc1ccc(Cl)c(O)c1 | -6.43% | – |
| ClCC1CO1 (stereo not given) | – | inactive |
| CNC(=O)O/N=C(/CSC)C(C)(C)C | 3.04% | – |
| C=CC=O | -0.824% [at 78.9 µM] | – |
| CCOC(=O)CC(SP(=S)(OC)OC)C(=O)OCC (stereo not given) | 0.212% | – |
| CCCCCCC1CCOC1=O (stereo not given) | -1.42% | – |
| CCCCCCCC(=O)Cl | -0.201% [at 78.9 µM] | – |
| CCOc1cc(OP(=S)(OC)OC)nc(CC)n1 | -1.19% | – |
| NCCOS(=O)(=O)O | -1.73% | – |
